# Changes are numbered by the printed parent chain.
# Experiments:
# Test in all cases: yeast three-hybrid, YBZ-1, SC-Leu-His + 0.5 mM 3-AT, 4 days
# Conditions in all cases: tags: N-Gal4 AD-HA kept; label: inside an RPR1-promoter hybrid RNA with tandem MS2 sites; ssRNA
# [1] = target: PUM1 PUF domain R4-NYP (Homo sapiens, UniProt Q14671 828-1176, H972Y;Q975P)
# Outline: (§1)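 Each repeat of the Pumilio-1 PUF domain was randomized at its three base-contacting residues, and these libraries were co-expressed from a centromeric plasmid with matching RNA elements in strain YBZ-1. After four days on SC-Leu (input) or SC-Leu-His + 0.5 mM 3-AT (selection), the repeat regions were PCR-amplified and Illumina-sequenced. The interaction score compares variant frequency between input and selection as a log change, computed in log2 with a pseudocount of 1 for absent variants.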
# [2] = target: PUM1 PUF domain R4-MPS (Homo sapiens, UniProt Q14671 828-1176, N971M;H972P;Q975S)
# Outline: as §1
# [3] = target: T1, PUM1 PUF domain R6-NWI (Homo sapiens, UniProt Q14671 828-1176, Y1044W;Q1047I)
# T1 sequence: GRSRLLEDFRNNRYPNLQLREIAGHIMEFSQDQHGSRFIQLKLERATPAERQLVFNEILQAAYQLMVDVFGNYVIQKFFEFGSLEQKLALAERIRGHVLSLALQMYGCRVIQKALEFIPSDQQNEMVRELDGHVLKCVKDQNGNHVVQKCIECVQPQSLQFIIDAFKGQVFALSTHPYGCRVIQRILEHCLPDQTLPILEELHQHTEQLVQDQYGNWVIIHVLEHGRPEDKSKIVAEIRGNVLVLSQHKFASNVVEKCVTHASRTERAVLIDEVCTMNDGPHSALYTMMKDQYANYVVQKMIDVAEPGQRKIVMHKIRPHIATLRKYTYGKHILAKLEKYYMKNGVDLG
# Outline: as §1
# [4] = target: PUM1 PUF domain R5-LLR (Homo sapiens, UniProt Q14671 828-1176, C1007L;R1008L;Q1011R)
# Outline: as §1
# [5] = target: PUM1 PUF domain R3-GND (Homo sapiens, UniProt Q14671 828-1176, C935G;R936N;Q939D)
# Outline: as §1
# [6] = target: PUM1 PUF domain R5-RQP (Homo sapiens, UniProt Q14671 828-1176, C1007R;R1008Q;Q1011P)
# Outline: as §1
# [7] = target: T2, PUM1 PUF domain R6-GWK (Homo sapiens, UniProt Q14671 828-1176, N1043G;Y1044W;Q1047K)
# T2 sequence: T1 sequence with N216G, I220K
# Outline: as §1
# [8] = target: PUM1 PUF domain R5-KSS (Homo sapiens, UniProt Q14671 828-1176, C1007K;R1008S;Q1011S)
# Outline: as §1
# [9] = target: PUM1 PUF domain R3-RAM (Homo sapiens, UniProt Q14671 828-1176, C935R;R936A;Q939M)
# Outline: as §1
sequence,measurement,setting,value
GGCUAGAACUAGUGGAUCCCCCGGCGCCCGGCGGCUCGAGCCCGGGUAAGUGUAUAUAGUCUGCAUGCCGCCGGGCGCCAUGCCUGCAGGUCGACUCUAGAAAACAUG,binding signal,[1],2.54 log2 enrichment (interaction score)
GGCUAGAACUAGUGGAUCCCCCGGCGCCCGGCGGCUCGAGCCCGGGUAAGUGUACAUAGUCUGCAUGCCGCCGGGCGCCAUGCCUGCAGGUCGACUCUAGAAAACAUG,binding signal,[1],2.11 log2 enrichment (interaction score)
same,binding signal,[2],2.38 log2 enrichment (interaction score)
GGCUAGAACUAGUGGAUCCCCCGGCGCCCGGCGGCUCGAGCCCGGGUAAGUGAAAAUAGUCUGCAUGCCGCCGGGCGCCAUGCCUGCAGGUCGACUCUAGAAAACAUG,binding signal,[3],3.09 log2 enrichment (interaction score)
GGCUAGAACUAGUGGAUCCCCCGGCGCCCGGCGGCUCGAGCCCGGGUAAGUGUUAAUAGUCUGCAUGCCGCCGGGCGCCAUGCCUGCAGGUCGACUCUAGAAAACAUG,binding signal,[4],2.92 log2 enrichment (interaction score)
GGCUAGAACUAGUGGAUCCCCCGGCGCCCGGCGGCUCGAGCCCGGGUAAGUGUAAGUAGUCUGCAUGCCGCCGGGCGCCAUGCCUGCAGGUCGACUCUAGAAAACAUG,binding signal,[5],3.15 log2 enrichment (interaction score)
GGCUAGAACUAGUGGAUCCCCCGGCGCCCGGCGGCUCGAGCCCGGGUAAGUGUAAAUAGUCUGCAUGCCGCCGGGCGCCAUGCCUGCAGGUCGACUCUAGAAAACAUG,binding signal,[6],2.21 log2 enrichment (interaction score)
same,binding signal,[7],7.25 log2 enrichment (interaction score)
same,binding signal,[2],4.59 log2 enrichment (interaction score)
GGCUAGAACUAGUGGAUCCCCCGGCGCCCGGCGGCUCGAGCCCGGGUAAGUGUCAAUAGUCUGCAUGCCGCCGGGCGCCAUGCCUGCAGGUCGACUCUAGAAAACAUG,binding signal,[6],4.91 log2 enrichment (interaction score)
same,binding signal,[8],3.4 log2 enrichment (interaction score)
GGCUAGAACUAGUGGAUCCCCCGGCGCCCGGCGGCUCGAGCCCGGGUAAGUGUAAUUAGUCUGCAUGCCGCCGGGCGCCAUGCCUGCAGGUCGACUCUAGAAAACAUG,binding signal,[9],2.45 log2 enrichment (interaction score)
